# Experimental data as given in PubChem BioAssay (NCI).
# Compounds without any hit were thinned out: in the full panel of roughly 79,000, 15% have a hit. Active and inactive are the calls of the source. Rule as the data show it: active = growth inhibition above about 70%; inactive = the rest.
# Experiment: NCI Yeast Anticancer Drug Screen. Data for the rad50 strain (AID 155);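 also: 0% = growth of vehicle-only cultures of the same strain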
# Conditions: S. cerevisiae rad50 strain growth inhibition; at 5.0 µM (retest, dose inferred, filed as 0.5); hits give high values
# Method in brief: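 Cells are treated with compound, grown, and their growth is then scored against vehicle-only cultures of the same repair-deficient yeast strain.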
row,Structure (SMILES),growth inhibition
1,CCOc1ccccc1/C=C1\NC(=O)N(/C=C2\C(=O)Oc3ccccc3C2=O)C1=O,6% (inactive)
2,CC(NNC(=S)N1CCCC1)c1ccc2ccccc2n1 (stereo not given),24% (inactive)
3,N#Cc1c(-c2ccc(Cl)cc2)c(C#N)c(=O)n(NS(=O)(=O)c2ccccc2)c1S,51% (inactive)
4,CC(C)/C=C1\CCOC1=O,0% (inactive)
5,c1ccc(Nc2nnc3nc(-c4ccccc4)c(-c4ccccc4)nn23)cc1,12% (inactive)
6,O=C(NC(c1ccccc1)N1CCOCC1)c1ccccc1 (stereo not given),2% (inactive)
7,N[C@@H]1CCCC[C@@H]1N.O=C([O-])CN(CP(=O)([O-])[O-])CP(=O)([O-])[O-].[Pt+2],-1% (inactive)
8,C/C=C\C(/C=C/C)(C(=O)OCCN(C)C)C(/C=C\C)(/C=C/C)C(=O)OCCN(C)C (stereo not given),5% (inactive)
9,COc1ccc(CCNC(=S)/N=C\C(C(=O)c2ccccc2)=C(\O)c2ccccc2)cc1OC,1% (inactive)
10,Cc1ccccc1C1SCc2nc3ccccc3n21 (stereo not given),-9% (inactive)
11,O=C(Nc1ccc(Cl)cc1)Nc1nnc(/C=C/c2ccc(Cl)c(Cl)c2)o1,-1% (inactive)
12,Cc1c(CCCl)c(N=[N+]=[N-])n2c(nc3ccccc32)c1C#N,31% (inactive)
13,O=C(OCCCC(C(=O)c1ccccc1)=P(c1ccccc1)(c1ccccc1)c1ccccc1)c1ccccc1,35% (inactive)
14,O=C(c1ccccc1)c1ccc(Cl)cc1,-1% (inactive)
15,O=C1C(C(O)(C(F)(F)Cl)C(F)(F)Cl)CCCC1C(O)(C(F)(F)Cl)C(F)(F)Cl (stereo not given),95% (active)
16,CCN(CC)C(=S)N=Nc1c(O)[nH]c2ccccc12,80% (active)
17,c1csc(-c2nnc(C34CC5CC(CC(C5)C3)C4)o2)c1,-31% (inactive)
18,C/C(O)=C(/C=N/C(=S)Nc1ccc(S(N)(=O)=O)cc1)C(=O)Nc1ccccc1C,0% (inactive)
19,CC(C)(Oc1ccc(-c2cccc3ccccc23)cc1)C(=O)O,9% (inactive)
20,CCc1scc(C)[n+]1CC(=O)c1cccc([N+](=O)[O-])c1,-1% (inactive)

row,Structure (SMILES),growth inhibition
1,O=C1CCC(C(c2ccccc2)(c2ccccc2)c2ccccc2)CC1=O (stereo not given),0% (inactive)
2,Clc1ccc(C2SCc3nc4ccccc4n32)cc1Cl (stereo not given),-8% (inactive)
3,OC(CBr)c1c(Br)ccc2ccccc12 (stereo not given),3% (inactive)
4,O=C1OC(c2cccc(Cl)c2)Sc2ccccc21 (stereo not given),2% (inactive)
5,c1ccc(N2CCN(c3ccccc3)C2Cc2c[nH]c3ccccc23)cc1,30% (inactive)
6,CC(=O)c1sc(Nc2ccc(Cl)c(Cl)c2)nc1C,8% (inactive)
7,Cc1ncn(-c2ccccc2O)c1C,-3% (inactive)
8,C[n+]1c(/C=C/c2ccc(N3CCCC3)cc2)sc2ccccc21,76% (active)
9,COc1ccc(-c2c(C#N)c(S)n(NS(=O)(=O)c3ccc(C)cc3)c(=O)c2C#N)cc1,40% (inactive)
10,N#Cc1c(-c2ccc(Cl)c(Cl)c2)c(-c2ccc(Cl)c(Cl)c2)nn(CCO)c1=O,73% (active)
11,NCc1ccc(O)c(O)c1O,-2% (inactive)
12,C[CH2][Sn]([CH2]C)([O]C(=O)c1cc(OC)c(OC)c(OC)c1)[O][Sn]([CH2]C)([CH2]C)[O]C(=O)c1cc(OC)c(OC)c(OC)c1,33% (inactive)
13,C=CCNCCC1CCCCCC1,7% (inactive)
14,Cc1ccc(/C=C/C(=O)/C=C/c2ccc(C)o2)o1,50% (inactive)
15,CCCC(=O)c1cc(O)c(O)c(CN(C)Cc2cc(Cl)cc(C)c2O)c1O,-8% (inactive)
16,COC(=O)/C(C#N)=C/c1cc(OC)c(O)cc1Br,46% (inactive)
17,O=C(/C=C/c1ccccc1)CCN1CCOCC1,21% (inactive)
18,c1cc2c(c3c1CN(C1CCCCC1)CO3)OCN(C1CCCCC1)C2,2% (inactive)
19,CSc1nc2ccccc2s1,-5% (inactive)
20,CC1(C)CC(=O)C(CSC(=O)c2ccccc2)=C(O)C1,-1% (inactive)
